This is a sample that favours compounds with a hit; in the whole collection about 12% have one here.
HCV inhibitor – qHTS Assay for Inhibitors of Hepatitis C Virus (HCV); Huh7.5.1 HCVcc-Cre infection, luciferase reporter, 44 h; Potency, µM (doses to about 41.8 µM), inactives show top-dose activity change, negative = inhibition, most hits filed as inhibitors; AID 651820, 2012; hit rate 3.4% among 340,000; also: % is scaled to controls: 0 for no effect and ±100 for the full control effect
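Luciferase read-out (15 sec integration) after a 15 min room-temperature substrate step quantifies HCVcc-Cre infection. Cells, 1,000 per well, had compound added 4 h post-plating, then virus at ~0.5 moi, and were cultured 44 h.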
AMA1 RON2 block – qHTS for Inhibitors of AMA1-RON; Towards Development of Antimalarial Drug Lead: Primary Screen. Plasmodium falciparum AMA1 (3D7) - RON2 peptide interaction. Potency, µM (doses to about 58.2 µM), for inactives: at the highest dose activity change, negative = inhibition, actives largely listed as inhibitors. AlphaScreen AMA1-biotinylated RON2 peptide binding. hit rate 0.2% among 360,000;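 also: 0% = vehicle wells and -100% = peptide control; nearly all actives have a fitted effect of over 45% in size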
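AMA1 (3D7) with his tag at 25 nM final met compounds first, then biotinylated RON2 peptide at 25 nM; detection used donor plus acceptor beads, 10 µg/mL apiece, read by AlphaScreen after 30 min at room temperature.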
Pf growth 48h – Primary qHTS for delayed death inhibitors of the malarial parasite plastid, 48 hour incubation; P. falciparum luciferase growth in erythrocytes, 48 h; Potency, µM (highest dose often 28.7 µM), for the others: at the highest dose activity change, negative = inhibition, actives largely listed as inhibitors; hit rate 5.9% among 310,000; AID 504832, 2011; also: % is scaled to controls: 0 for no effect and ±100 for the full control effect
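A one-generation exposure of luciferase-tagged malaria parasites in RPMI 1640/Albumax erythrocyte culture, 37 C and 5% CO2. Inhibition is inferred from decreased luminescence after adding detection reagent.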
NS1 function inh – qHTS Assay for Inhibitors of Influenza NS1 Protein Function | Potency, µM (top dose mostly 46.1 µM), for inactives: at the highest dose activity, positive = more growth | hit rate 0.4% among 270,000 | AID 2326, 2010; calls by dose curve; also: actives are rising curves; nearly all actives have a fitted effect of over 50% in size
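S. cerevisiae expressing influenza A NS1, grown in glucose, washed, then diluted 1:100 into pH 6.0 -URA galactose medium with 23 nl compound. Growth recovery read as OD600; NS1-free strain serves as control.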
SARS PLP yeast – qHTS of Yeast-based Assay for SARS-CoV PLP. S. cerevisiae expressing SARS-CoV PLpro, growth rescue. Potency, µM (series often up to 32.9 µM), without a hit: top-dose activity, positive = growth rescue, most hits filed as activators. hit rate 0.19% among 330,000. AID 485353, 2010; calls by dose curve; also: 0% is about no effect; nearly all actives have a fitted effect of over 55% in size
Pf growth 96h – Primary qHTS for delayed death inhibitors of the malarial parasite plastid, 96 hour incubation. P. falciparum luciferase reporter growth, 96 h. Potency, µM (series often up to 28.7 µM), for the others: at the top dose activity change, negative = inhibition, usual class: inhibitors. hit rate 6.9% among 320,000. AID 504834, 2011; also: % is scaled to controls: 0 for no effect and ±100 for the full control effect
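Infected RBCs, 2% Hct / 0.05% parasitemia final; luciferase-reporter P. falciparum; cpd 96 h, 37 C, 5% CO2; luciferase detection reagent; luminescence.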
Numbers without * were called inactive; u = inconclusive; x = not tested or not shown; ! = not active in a repeat; [ ] = dose if it differs, or a comment. Unless noted, calls follow the shape of the dose curve; as a rule, active = well fitted curve in the direction sought with a large enough effect; inconclusive = small, poorly fitted or top-dose-only effect, or another doubt; inactive = no such curve, though single readings can be large; an effect the other way counts as inactive or inconclusive. Potency is read from the fitted curve at half-maximal effect.

SMILES	HCV inhibitor	AMA1 RON2 block	Pf growth 48h	NS1 function inh	SARS PLP yeast	Pf growth 96h
O=C(c1nc[nH]c1C(=O)N1CCN(c2ccccc2)CC1)N1CCN(c2ccccc2)CC1	3.5µM*	u	32%	x	-4%	57%
C=CCn1c(SCc2ccccc2C#N)nnc1-c1cc(Br)ccc1O	-8%	24%	2.3µM*	-126%	-20%	-1%
COCCNC(=O)c1ccc(CN2CCC(Cc3ccccc3)CC2)cc1	-24%	0%	-12%	2%	1%	u
CCOC(=O)c1cc(NC(=O)N(C)C2CCCCC2)c(C)nc1C	-5%	-5%	9%	-6%	0%	26%
COc1ccc(CNC(=O)C2CCN(S(=O)(=O)c3ccc4c(c3)CC(C)N4C(=O)C3CC3)CC2)cc1 (stereo unspecified)	u	-2%	u	2%	-4%	15µM*
COc1cccc(OC)c1C(=O)NC(=O)Nc1c(F)c(F)c(F)c(F)c1F	-9%	-3%	7.4µM*	7%	1%	2.1µM*
Cc1cccc(/C=N/NC(=O)c2cc(Br)ccc2O)n1	4µM*	92%	30%	-61%	-4%	12µM*
Cc1cccc(-c2cc3nc4c(c(NCc5ccco5)n3n2)CCCC4)c1	7.1µM*	-8%	-11%	-89%	-41%	0%
CN(c1ccccc1)S(=O)(=O)c1ccc(Cl)c(C(=O)OCC(=O)c2c(N)n(C)c(=O)n(C)c2=O)c1	u	-1%	x	x	x	x
COc1ccc(CN(C)C(C)C(=O)Nc2ccc(S(=O)(=O)N3CCCCC3)cc2)c(OC)c1 (stereo unspecified)	u	-13%	x	x	0%	x
NC(=O)CSc1nnnn1-c1ccc(OC(F)(F)F)cc1	19%	5%	6%	5%	10%	0.19µM*
O=S1(=O)N[C@H](Cc2ccccc2)COc2cc(N3CC[C@H](O)C3)ccc21	x	1%	x	x	x	x
CC(=O)Nc1cc(NC(C)=O)cc(C(=O)N2CCCC3CCCCC32)c1 (stereo unspecified)	12%	u	31%	23%	2%	-10%
O=C(C1CCN(Cc2cn[nH]c2-c2ccc(F)cc2F)CC1)N1CCOCC1	31%	-17%	45%	3%	-1%	-12%
CC(O)[C@@H](C(=O)N1CCNCC1)n1cc(CCCCN)nn1 (stereo partly specified)	u	0%	45%	4%	0%	31%
Cc1ccc(-n2c(-c3ccccc3)c[n+]3c2CCC3)cc1	-29%	-12%	1µM*	0%	-1%	0.74µM*
c1ccc2c(N3CCCCC3)nc(N3CCCC3)nc2c1	3.2µM*	9%	13µM*	-39%	u	4.7µM*
Cc1ccc(Sc2ccc(CN3CCCCC3)cc2[N+](=O)[O-])cc1	u	-13%	u	-2%	-1%	u
NC(=O)[C@H](Cc1cc2ccccc2s1)NC(=O)[C@@H]1CC2(CC(c3cccc(NC(=O)[C@@H]4CCC(=O)N4)c3)=NO2)CN1C(=O)c1ccccc1 (stereo partly specified)	22%	16%	13µM*	-1%	5%	10µM*
CC1CN(C(=O)Cn2cc(S(=O)(=O)CC(=O)N(C)c3ccccc3)c3ccccc32)CC(C)O1 (stereo unspecified)	6%	10%	-12%	3%	-2%	13µM*
Cc1c(C)c2c(OCC(=O)N3CCC(C(=O)O)CC3)cc3c(c2oc1=O)CCC(C)(C)O3	37%	0%	u	u	6%	5.2µM*
COC(=O)CNC(=O)c1cn(-c2ccc(C)c(C)c2)c(=O)c2ccccc12	-4%	-6%	u	-3%	0%	32%
CCN(CC)S(=O)(=O)c1cc(C(=O)Nc2nncs2)c(Cl)cc1Cl	10µM*	5%	u	11%	-2%	x
CCCCCCCCCCCCCCCCn1cc[n+](C)c1	5.6µM*	2%	3.3µM*	-90%	-1%	2.1µM*!
Cc1cc(=O)[nH]c2ccccc12	2%	5%	20%	1%	4%	51%
SMILES	HCV inhibitor	AMA1 RON2 block	Pf growth 48h	NS1 function inh	SARS PLP yeast	Pf growth 96h
COc1ccc(-n2nnnc2SC(C)C(=O)NCC(=O)Nc2ccc(F)c(F)c2F)cc1 (stereo unspecified)	u	7%	-5%	-7%	11%	0%
CC(=O)N1CCN(S(=O)(=O)c2cccc(C(=O)Nc3nc4ccccc4[nH]3)c2)CC1	13%	22%	u	-6%	-3%	1.9µM*
N#Cc1ccc(OCC(=O)N2CCN(c3ccc(C(F)(F)F)cn3)CC2)cc1	15%	4%	u	x	7%[6.58 µM]	4.1µM*
c1ccc2c(-c3[nH]ncc3CNCCCn3ncc4ccccc43)cccc2c1	10µM*	-11%	15µM*	5%	0%	12%
COc1ccc(C(C)(O)c2nc(-c3cccc(F)c3)cs2)cc1 (stereo unspecified)	x	3%	x	x	x	x
COc1ccc(NC(=O)N2CCN(c3nc(-c4cccc(OC)c4)cs3)CC2)cc1	6.3µM*	-21%	10µM*	-11%	-31%	u
CSCCC(NC(=O)c1ccco1)C(=O)NC1CCCCCC1 (stereo unspecified)	-4%[8.37 µM]	-21%	12%	x	1%	13%
CCOC(=O)c1ccc(C(=O)NNC(=O)C2CC=CCC2)cc1 (stereo unspecified)	10%	36%	x	x	x	x
Cc1cccc(NC(=O)C2(c3ccccc3)CC2(Cl)Cl)c1 (stereo unspecified)	-26%	0%	u	-52%	-13%	u
CCOc1ccc(CCNC(=O)c2cc(-c3ccccc3)c(N3CCOCC3)s2)cc1	u	-5%	x	x	x	x
CCOC(=O)c1cccc(NC(=O)C2CCCN(S(=O)(=O)c3c(C)nn(C)c3C)C2)c1 (stereo unspecified)	u	4%	x	-20%	12%	9.3µM*

High-throughput results: PubChem, National Center for Advancing Translational Sciences (NCATS)
